# GAA glycogen mod: inhibitors or activators of human alpha-glucosidase glycogen cleavage. 0.38% of 300,000 active. P10253. Potency, µM (highest dose often 76.4 µM), without a hit: at the highest dose activity change, negative = inhibition, most hits filed as inhibitors. recombinant GAA, glycogen substrate, Amplex Red glucose oxidase fluorescence;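 note: potency is the fitted concentration of half-maximal effect; 0% = full enzyme reaction and -100% = no-enzyme basal signal; the screen sought inhibitors and activators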
#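 Recombinant enzyme (4 nM final) with compounds titrated up to 77 uM and bovine liver glycogen (30 ug) in citrate pH 5.0, 0.01% Tween-20, 37 C 40 min. Released glucose detected by Amplex Red/glucose oxidase (Ex 573/Em 610); AC50 from Hill fits.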
# GAA inhib: inhibitors of human lysosomal alpha-glucosidase. Potency, µM (top dose mostly 76.9 µM), inactives show at the top dose activity change, negative = inhibition, actives largely listed as inhibitors. AID 1466. 0.005% of 200,000 active. P10253. purified human GAA, 4-MU-alpha-glucoside fluorescence;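 note: potency is the fitted concentration of half-maximal effect; plate controls were uninhibited enzyme wells for no effect and no-enzyme background for full effect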
#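 AC50 values come from Hill fits of compound titrations (up to 77 uM) against 4 nM human enzyme. Substrate 4-methylumbelliferyl-alpha-D-pyranoside at 400 uM, pH 5.0 citrate buffer, 20 min room temperature; fluorescence Ex 365/Em 440 after alkaline stop.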
# GLA spleen mod: inhibitors or activators of human alpha-galactosidase in spleen homogenate; human spleen homogenate, 4MU-alpha-Gal fluorescence, 40 min; Potency, µM (top dose mostly 80 µM), without a hit: top-dose activity change, negative = inhibition, actives largely listed as inhibitors; 0.008% of 240,000 active; AID 2107; P06280;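 note: potency is the fitted concentration of half-maximal effect; 0% = enzyme with vehicle and -100% = no enzyme basal signal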
# Target sequence (P06280 32-429 limits assumed): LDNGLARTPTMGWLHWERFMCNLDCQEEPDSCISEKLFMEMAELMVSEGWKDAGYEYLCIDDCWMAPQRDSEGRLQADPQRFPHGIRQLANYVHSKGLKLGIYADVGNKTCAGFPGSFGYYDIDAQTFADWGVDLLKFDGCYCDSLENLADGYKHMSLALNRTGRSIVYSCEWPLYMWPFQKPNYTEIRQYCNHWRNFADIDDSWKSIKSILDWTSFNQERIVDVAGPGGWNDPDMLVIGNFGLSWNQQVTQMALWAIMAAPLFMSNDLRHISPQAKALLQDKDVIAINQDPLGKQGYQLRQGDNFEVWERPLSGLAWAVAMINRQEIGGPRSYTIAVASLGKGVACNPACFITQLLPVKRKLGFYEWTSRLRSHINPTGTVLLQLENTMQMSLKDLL
#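 Human spleen homogenate (1 ug) was the enzyme source, with 4-methylumbelliferyl-alpha-D-galactopyranoside (1 mM final) in pH 5.0 citrate buffer with 0.01% Tween-20. Compounds were titrated; after 40 min at 37C, NaOH/glycine stop, 4-MU fluorescence read; AC50 from Hill fits.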
# GAA spleen mod: lysosomal alpha-glucosidase (human) modulation | Potency, µM (doses to about 79.9 µM), for inactives: at the highest dose activity change, negative = inhibition, most hits filed as inhibitors | 0.006% of 240,000 active | human spleen homogenate, 4-MU-alpha-glucoside fluorescence;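 note: potency is the fitted concentration of half-maximal effect; 0% = enzyme with vehicle and -100% = no enzyme basal signal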
#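 Human spleen homogenate (1 ug) with 4-methylumbelliferyl-alpha-D-glucopyranoside (1 mM final) in 50 mM citrate/phosphate pH 5.0, 0.01% Tween-20; 40 min at 37 C. Stopped at pH 10; 4-MU fluorescence Ex 365/Em 440 nm; AC50 by Hill fit.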
# N370S GC: inhibitors or activators of N370S glucocerebrosidase for Gaucher disease; 0.092% of 330,000 active; P04062; N370S GC spleen homogenate, 4MU-glucoside fluorescence; Potency, µM (doses to about 59.4 µM), inactives show at the highest dose activity change, negative = inhibition, most hits filed as inhibitors;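 note: potency is the fitted concentration of half-maximal effect; 0% = full enzyme activity and -100% = no enzyme basal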
# GLA inh pH 4.5: blocks human alpha-galactosidase A at pH 4.5. P06280. 230,000 tested, under 10 active. purified enzyme, 4-MU-alpha-Gal fluorescence, pH 4.5. AID 1467. activity change, negative = inhibition, % at 105 µM;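 note: 0% = full activity with enzyme and -100% = basal without enzyme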
# Starred values were filed as active, the others as inactive; u = inconclusive; x = no result given; [ ] = remark or other dose. In the library only some 0.43% were active in any assay of this set; here they are far more common. Calls come from the whole dose curve; as a rule, active = well fitted curve in the direction sought with a large enough effect; inconclusive = small, poorly fitted or top-dose-only effect, or another doubt; inactive = no such curve, though single readings can be large; an effect the other way counts as inactive or inconclusive.
SMILES,GAA glycogen mod,GAA inhib,GLA spleen mod,GAA spleen mod,N370S GC,GLA inh pH 4.5
Cc1ccccc1Nc1c(N)c(=O)oc2ccccc12,18µM*,3%,-2%,-4%,-3%,-7
CC(=O)Nc1cc(C(C)C)c(O)c(C(C)C)c1,11µM*,-8%,-1%,-6%,5%,-15
Cc1ccc(C2C3=C(CC(C)(C)CC3=O)N=C3c4ccccc4C(=O)C32)cc1 (stereo not given),-22%,-2%,1%,-16%,16µM*,-14
COc1ccccc1-c1nccc(NCc2cccs2)n1,x,x,3%,10%,5%,x
Cc1ccc(-c2nc3cnccn3c2Nc2ccc3c(c2)OCO3)o1,7.9µM*,u,-8%,-6%,0%,u
COc1ccc(O)c(-c2cc(-c3cccs3)[nH]n2)c1,40µM*,-10%,6%,2%,-24%[2.35 µM],-1
O=c1c(O[C@@H]2O[C@H](CO)[C@@H](O)[C@H](O)[C@H]2O)c(-c2ccc(O)cc2)oc2cc(O)cc(O)c12,x,x,-11%,-8%,-17%,x
CC(=O)c1sc(NS(=O)(=O)c2ccc(C)cc2)nc1C,-2%,6%,0%,-8%,1%,-3
Cc1cc(C(=O)NNc2ccc(C(C)C)cc2)n(C(C)(C)C)n1,28µM*,x,-4%,-6%,-2%,-1
Cc1ccc(S(=O)(=O)Nc2nc(C)c(C(=O)NN)s2)cc1,32µM*,x,8%,6%,20%,1
CC(C)(C)c1cc(=O)n(-c2ccccc2)[nH]1,-6%,0%,-6%,-1%,13%,3
CSCC[C@H](NC(=O)[C@H](CC(C)C)NC(=O)[C@H](Cc1c[nH]c2ccccc12)NC(=O)[C@H](CCC(N)=O)NC(=O)[C@@H](NC(=O)[C@H](Cc1ccccc1)NC(=O)[C@H](CC(=O)O)NC(=O)[C@H](CCC(N)=O)NC(=O)[C@H](C)NC(=O)[C@H](CCCNC(=N)N)NC(=O)[C@H](CCCNC(=N)N)NC(=O)[C@H](CO)NC(=O)[C@H](CC(=O)O)NC(=O)[C@H](CC(C)C)NC(=O)[C@H](Cc1ccc(O)cc1)NC(=O)[C@H](CCCCN)NC(=O)[C@H](CO)NC(=O)[C@H](Cc1ccc(O)cc1)NC(=O)[C@H](CC(=O)O)NC(=O)[C@H](CO)NC(=O)[C@@H](NC(=O)[C@H](Cc1ccccc1)NC(=O)[C@@H](NC(=O)CNC(=O)[C@H](CCC(N)=O)NC(=O)[C@H](CO)NC(=O)[C@@H](N)Cc1cnc[nH]1)[C@@H](C)O)[C@@H](C)O)C(C)C)C(=O)N[C@@H](CC(N)=O)C(=O)N[C@H](C(=O)O)[C@@H](C)O,x,x,0%,5%,-1%,x
Cc1ccc(CNC(=O)CCCN2C(=O)c3cccnc3Oc3ccc(Cl)cc32)cc1,-5%[76.3 µM],x,x,x,x,x
COc1cc(C2NC(=O)NC(C)=C2C(=O)OCc2ccc(C)cc2)cc(OC)c1O (stereo not given),9.9µM*,1%,8%,10%,0%,4
COC(=O)c1ccccc1NC(=O)CCCn1c(=O)c2cccn2c2cccnc21,0%[76.3 µM],x,x,x,x,x
NC(N)=NCCC[C@H](NC(=O)CC1(CC(=O)N2CCN(C3c4ccccc4NC(=O)c4ccccc43)CC2)CCCC1)C(=O)NCCn1c(=O)n(-c2ccccc2)n(-c2ccccc2)c1=O (stereo not given in full),x,x,-3%,-3%,18µM*,-13
O=C(O)c1cccc(N/N=C/c2cccc3ccccc23)c1,32µM*,x,x,x,-9%,x
Cc1cc(=O)[nH]c(N/N=C/c2c[nH]c3ccccc23)n1,-26%,-19%,-1%,0%,-1%,1
COP(=O)(OC)OC(c1ccc(Cl)cc1)P(=O)(OC)OC (stereo not given),x,x,2%,4%,-6%,-4
COc1ccc(Nc2c(-c3ccc(C)o3)nc3cc(C)ccn23)cc1,5.6µM*,x,x,x,x,x
N#Cc1c(N)nc(N)nc1Nc1ccc(Br)cc1,-1%,1%,-3%,6%,-22%,-1
Cc1cc(O)c(NC(=O)c2ccco2)cc1C,11µM*,-5%,-6%,-15%,7%,-3
O=c1ccc2cc(O)c(O)cc2o1,6.3µM*,u,u,5%,u,u
CNC(=S)NNc1nncc2ccccc12,10µM*,14%,2%,4%,7%,-8
O=C(O)CC1=C(O)C(=O)N(c2ccccc2)C1c1ccc(Br)cc1 (stereo not given),25µM*,0%,-13%,-3%,13%,6
SMILES,GAA glycogen mod,GAA inhib,GLA spleen mod,GAA spleen mod,N370S GC,GLA inh pH 4.5
Cc1ccc(-c2cc(C(=O)N3CCN(S(=O)(=O)c4ccc(Br)s4)CC3)[nH]n2)c(C)c1,8.9µM*,x,x,x,x,x
COc1ccc(O[C@H]2C=C[C@@H](c3ccccc3)O[C@H]2CO/N=C\C[C@@H]2C=C[C@H](OC(C)=O)[C@H](COC(C)=O)O2)cc1,x,x,-5%[17.5 µM],2%[17.4 µM],7%[12.8 µM],x
CCC(Nc1ncnc2ccc(-c3c(C)noc3C)cc12)c1ccccc1 (stereo not given),x,x,16%,0%,-6%,x
COC(=O)c1cc(NCc2ccc3c(c2)OCO3)ccc1N1CCOCC1,u,-7%,4%,-5%,1%,-2
Cc1cnc(CNc2ccnc(-c3ccccc3C(F)(F)F)n2)cn1,x,x,-6%,-9%,-15%,x
C=CCOC(=O)C(C(C)=O)C(NC(=O)OC)c1ccco1 (stereo not given),x,x,-1%[17.5 µM],3%[17.4 µM],1%[12.8 µM],x
CCC(C)c1ccc(O)c(N)c1 (stereo not given),25µM*,-4%,13%,9%,-4%,5
COCCN=C1OC(=O)N2C(=O)C3=C4C(C[C@H]5C(=O)N(c6ccccc6)C(=O)[C@H]5[C@H]4[C@@]12Cc1ccccc1)[C@H]1C(=O)N(c2ccccc2)C(=O)[C@H]1[C@H]3C (stereo not given in full),x,x,3%,-2%,3%,-3
COc1ccc(Cn2c(CCC(=O)Nc3cc(OC)c(OC)c(OC)c3)nc3cccnc32)cc1,-5%[76.3 µM],x,x,x,x,x
CCOc1ccc(NC(=S)N(CCCN2CCOCC2)Cc2cn(C)c3ccccc23)cc1,-16%,-4%,-7%,-1%,5%,-4
O=C(O)c1cc(NCc2cccs2)ccc1N1CCOCC1,9.9µM*,-5%,-3%,-3%,-3%,2

# Compound activity (PubChem)
